# The list is not random: actives were taken first. Their share in the collection is about 11%.
# PNC inhibitor – High Content Assay for Compounds that inhibit the Assembly of the Perinucleolar Compartment; PC3M PTB-GFP, PNC prevalence imaging, 16 h; active compounds read low; activity change (PNC), negative = inhibition, % at 10 µM; actives 3.1% (n = 140,000); AID 2417, 2010;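 active = readout at or below -70, meaning at least 70% loss of cells showing the perinucleolar compartment, a nuclear body marking cancer cells; inconclusive = readout between -30 and a set limit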;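 note: plate controls were DMSO wells for no effect and camptothecin positive control wells for full effect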
#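 Compounds are pinned in duplicate onto adhered PC3M cells stably expressing GFP-tagged PTB and incubated 16 h at 37 C. Cells are then fixed, nuclei stained with Hoechst, and PNC-positive cells counted.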
# ALDH1A1 block – qHTS Assay for Inhibitors of Aldehyde Dehydrogenase 1 (ALDH1A1) | AID 1030, 2008 | actives 7.3% (n = 220,000) | Potency, µM (titrated, usually from 75.3 µM), inactives show at the top dose activity, negative = inhibition, actives largely listed as inhibitors | Purified ALDH1A1, NADH fluorescence, propionaldehyde substrate;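 note: potency is the fitted concentration of half-maximal effect; plate controls were no enzyme wells and a reference inhibitor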
# Target sequence (P00352 whole entry, looked up): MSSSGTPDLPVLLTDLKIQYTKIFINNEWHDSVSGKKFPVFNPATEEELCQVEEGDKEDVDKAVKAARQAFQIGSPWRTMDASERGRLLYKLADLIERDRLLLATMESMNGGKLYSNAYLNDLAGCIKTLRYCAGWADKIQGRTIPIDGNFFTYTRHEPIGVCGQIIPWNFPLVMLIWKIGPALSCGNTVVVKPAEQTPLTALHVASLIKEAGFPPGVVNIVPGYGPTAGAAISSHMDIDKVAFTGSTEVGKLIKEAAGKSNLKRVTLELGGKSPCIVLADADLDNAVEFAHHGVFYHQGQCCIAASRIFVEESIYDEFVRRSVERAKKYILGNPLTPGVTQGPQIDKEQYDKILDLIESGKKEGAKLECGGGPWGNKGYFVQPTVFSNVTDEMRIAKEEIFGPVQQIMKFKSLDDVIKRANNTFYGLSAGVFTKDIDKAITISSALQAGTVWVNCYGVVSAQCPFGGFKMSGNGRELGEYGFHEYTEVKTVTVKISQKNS
# HPGD inh – qHTS Assay for Inhibitors of HPGD (15-Hydroxyprostaglandin Dehydrogenase); Potency, µM, for inactives: at the highest dose activity change, negative = inhibition, most hits filed as inhibitors; actives 4.3% (n = 150,000); 15-hydroxyprostaglandin dehydrogenase [NAD(+)] (Homo sapiens), P15428; purified HPGD, NADH fluorescence kinetic, PGE2 substrate; note: potency is the fitted concentration of half-maximal effect
#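 NADH formation kinetics: reaction with 30 uM PGE2 and 1 mM NAD+ (final), 20 nM enzyme, Tris-HCl pH 8 with Tween 20, after 15 min compound preincubation at room temperature. Fluorescence change, last versus first of five reads.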
# * marks the source's active call; other numbers are inactive results; u = inconclusive; x = no result given; [ ] = dose if it differs, or a comment. Unless noted, calls come from the whole dose curve; as a rule, active = well fitted inhibition curve with a large enough effect (not every such curve was filed as active); inconclusive = small, poorly fitted or top-dose-only effect, or another doubt; inactive = no such curve, though single readings can be large or run the other way. Unless noted, % is set by controls: 0 for no effect and ±100 for the full control effect.
SMILES,PNC inhibitor,ALDH1A1 block,HPGD inh
Cc1nc(SCC(=O)Nc2cccnc2Cl)nc(C)c1C,x,-1%,x
CC(C)(C)c1ccc(-c2nn(CCC#N)cc2/C=N/O)cc1,x,1%,x
O=C(NCC1CCCO1)c1nc2c(nnn2Cc2ccc(F)cc2)c(=O)[nH]1 (configuration not stated),-16,1%,14µM*
CS(=O)(=O)c1nsc2nc(=O)c(/C=C3\C=Nc4ccccc43)c(N)n12,x,-5%,x
COCCCN1CN(Cc2ccccc2)CNC1=S,-92*,8.9µM*,-7%
O=C(CNC(=O)c1ccc(F)cc1)N/N=C/c1ccc(O)c([N+](=O)[O-])c1,-25,u,25µM*
COc1ccc(C(CC(=O)c2ccc(C)cc2)C(C#N)C#N)cc1OC (configuration not stated),20,u,-14%
O=C1O[C@@H]([C@H](O)[C@H](O)[C@H](O)CO)[C@@H](O)[C@@H]1O,x,-9%[13.5 µM],-11%
Cc1cc(NC(=O)c2cc3ccccc3o2)cc(C)c1OCC(=O)N1CCOCC1,-22,-13%,-25%
O=C(NC1CCCCC1)C1c2ccccc2C(=O)N1Cc1ccc2c(c1)OCO2 (configuration not stated),x,0%,x
CN(C)C(=O)c1c(NC(=O)c2ccco2)sc2c1CCCCC2,-1,u,-16%
CCCCOC(=O)c1ccc(NC(=S)NC(=O)c2c(Cl)cnn2CC)cc1,47,3.5µM*,-19%
Cc1cc(NC(=S)Nc2cccc3ccccc23)n[nH]1,x,6.3µM*,x
Cc1cccc(N2CCN(Cc3cc(=O)n4ccsc4n3)CC2)c1C,-27,10%,1%
CC(C)(C)c1cc(C(=O)NCc2cc(F)cc3c2OCOC3)n(Cc2ccccc2)n1,x,-1%,x
COc1ccc(-c2nnnn2-c2ccccc2OC)cc1,56,7.9µM*,1%
CSc1ccc(CN2CCN(CC=C(C)C)C(CCO)C2)cc1 (configuration not stated),x,0%,x
O=C1CC(c2ccco2)Cc2nc(NCC3CCCO3)ncc21 (configuration not stated),29,u,-6%
O=C(/C=C/c1ccccc1Cl)N(Cc1ccc(Cl)cc1)C1CCS(=O)(=O)C1 (configuration not stated),-98*,-6%,-4%
O=C1Cc2ccccc2N1c1ccccc1,-2,-15%,35µM*
C[N+](C)(C)CC(=O)N/N=C\c1ccncc1,x,-4%[13.5 µM],-7%
COCCOC(=O)c1[nH]c2c(c1C)C(=O)C(C(=O)OC)C(C)C2 (configuration not stated),46,-6%,-7%
Cc1sc2nc(CSc3n[nH]c(N)n3)[nH]c(=O)c2c1C,x,4%,x
CCOC(=O)C1=NN(c2ccc(C)cc2)CC1C(=O)OC (configuration not stated),-8,u,-19%
CCOCCCNC(=O)CN1C(=O)/C(=C/c2ccccc2)Sc2ccccc21,19,u,u
SMILES,PNC inhibitor,ALDH1A1 block,HPGD inh
Cc1cc(C)nc(NS(=O)(=O)c2ccc(NC(=O)CN3C(=O)c4ccccc4C3=O)cc2)n1,-92*,6%,-6%
COc1ccccc1N1CCN(C2CC(=O)N(C)C2=O)CC1 (configuration not stated),x,-4%,x
Cc1ccc(NC(=O)COC(=O)Cc2ccsc2)c(C)c1,x,-2%,x
Cc1ccc(S(=O)(=O)N2CCCC(C(=O)Nc3cccnc3)C2)cc1 (configuration not stated),-15,4%,-8%
O=[N+]([O-])c1nn(-c2ccc3c(c2)OCCO3)n(O)c1=NCc1ccc(F)cc1Cl,x,-1%,x
COc1cccc(S(=O)(=O)c2nc(C)c3c(n2)CCC3)c1,x,6.3µM*,x
COC(=O)C(Sc1nc(C)cc(C)c1C#N)c1ccccc1 (configuration not stated),61,5%,-6%
COC(=O)c1ccc(NC(=O)CN(Cc2ccc(Cl)cc2)S(C)(=O)=O)cc1,-13,-16%,-22%
O=C(O)c1ccc(NS(=O)(=O)c2ccsc2C(=O)O)cc1,x,8%,-13%
Nc1nc(CN2CCN(c3ccccc3)CC2)nc(Nc2ccc(Cl)cc2)n1,x,2%,x
Nc1cc(=O)[nH]c(=S)n1-c1ccccc1,10,-2%,-8%
Cc1cc(C(F)(F)F)nc(-n2cc(-c3ccccc3)nn2)n1,x,2%,x
O=C(C[n+]1cccc(O)c1)Nc1ccc(Br)cc1,x,-4%,x
O=C(c1cc2nc(-c3cccs3)cc(C(F)(F)F)n2n1)N1CCCc2ccccc21,-29,-13%,14µM*
CC(=O)Nc1ccc(NC(=O)CSc2ccc(-c3ccco3)nn2)cc1,x,7.1µM*,x
CCOC(=O)c1c(N)sc2c1CCN(Cc1ccccc1)C2,x,-14%,-25%
Cc1ccc(OCC(=O)NCCO)c(Br)c1,x,-2%,x
COc1ccc(CNC(=S)NCc2ccc(OC(C)C)cc2)cc1,-24,14µM*,-1%
CC(C)c1cc(Br)ccc1OCCN1C(=O)NC(C)(C)C1=O,x,-18%,x
CC1(C)CC(=O)C2=C(C1)N(c1ccccc1C#N)C(N)=C(C#N)C2c1cccs1 (configuration not stated),u,-3%,-5%
COc1ccc(OC)c2c(=S)c3ccccc3[nH]c12,x,1.6µM*,5µM*
COc1ccc2c(CC(=O)NCc3cccs3)coc2c1,x,-11%,x
COc1ccc(S(=O)(=O)NCC(c2cccnc2)N2CCN(c3ccccc3)CC2)cc1C (configuration not stated),50,13µM*,-16%
CC(C)C(=O)Nc1ncc(Cc2ccc(Cl)cc2)s1,x,-6%,x
O=C1/C(=C/c2ccc(O)c([N+](=O)[O-])c2)SC(=S)N1Cc1ccccc1,x,4µM*,x
SMILES,PNC inhibitor,ALDH1A1 block,HPGD inh
O=C1N/C(=C/c2cccn2-c2ccccc2)C(=O)N1Cc1ccc(F)cc1,-15,u,-3%
O=C(CSc1ccccc1C(=O)O)c1ccc([N+](=O)[O-])cc1,x,16µM*,x
COc1ccc(C2=NOC(C(=O)Nc3cccnc3Cl)C2)cc1 (configuration not stated),x,0%,x
CCC1=C2CC[C@H]3C(=O)N(c4ccccc4)C(=O)[C@H]3[C@H]2[C@@]2(Cc3ccccc3)C(=NCc3ccccc3)OC(=O)N2C1=O,x,-2%,-4%
Cc1cc(C)nc(/N=C2\NC(=O)CC(C(=O)O)N2c2ccc(C)c(C)c2)n1 (configuration not stated),x,-2%,x
COc1ccc(-c2cc(C(F)F)nn2-c2ccc(S(N)(=O)=O)cc2)cc1F,x,17%,-18%
CN(Cc1ccco1)C(=O)C(Cc1ccccc1)NS(=O)(=O)c1ccc2c(c1)CCC(=O)N2 (configuration not stated),-81*,25µM*,-6%

# Screening results: PubChem, National Center for Advancing Translational Sciences (NCATS)
